# Compounds without any hit were thinned out: in the full panel of roughly 83,000, 20% have a hit.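 48-hour exposure, single concentration, 96-well plates; percent growth endpoint where 0 means no net growth. Active: below 10.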 Values without a mark were called inactive. Calls of active or inactive are those of the source.
# Tests used:
# Assay in all cases: NCI-60 one-dose screen, 48 h (100 = growth as untreated, 0 = no growth, -100 = all killed)
# Conditions in all cases: 10 µM unless noted
# NCI-H23 lung = tested on: NCI-H23 lung
# NCI-H226 lung = tested on: NCI-H226 lung
# NCI-H322M lung = tested on: NCI-H322M lung
# HOP-62 NSCLC = tested on: HOP-62 NSCLC
# NCI-H460 lung = tested on: NCI-H460 lung
# HOP-92 NSCLC = tested on: HOP-92 NSCLC
# NCI-H522 lung = tested on: NCI-H522 lung
# 786-0 renal = tested on: 786-0 renal
# DU-145 prostate = tested on: DU-145 prostate
# K-562 leukemia = tested on: K-562 leukemia
# MALME-3M melanoma = tested on: MALME-3M melanoma
# MDA-MB-231 breast = tested on: MDA-MB-231 breast
# RXF 393 renal = tested on: RXF 393 renal
# SF-268 CNS = tested on: SF-268 CNS
# SF-295 CNS = tested on: SF-295 CNS
# SF-539 CNS = tested on: SF-539 CNS
# UACC-257 melanoma = tested on: UACC-257 melanoma
# M14 melanoma = tested on: M14 melanoma
# A549/ATCC NSCLC = tested on: A549/ATCC NSCLC
# COLO 205 colon = tested on: COLO 205 colon
Structure (SMILES),growth (NCI-H23 lung),growth (NCI-H226 lung),growth (NCI-H322M lung) [%],growth (HOP-62 NSCLC),growth (NCI-H460 lung),growth (HOP-92 NSCLC),growth (NCI-H522 lung),growth (786-0 renal),growth (DU-145 prostate),growth (K-562 leukemia),growth (MALME-3M melanoma),growth (MDA-MB-231 breast),growth (RXF 393 renal),growth (SF-268 CNS),growth (SF-295 CNS) [%],growth (SF-539 CNS),growth (UACC-257 melanoma),growth (M14 melanoma) [%],growth (A549/ATCC NSCLC) [%],growth (COLO 205 colon)
CCOc1ccc(-c2nc3ccc(-c4nc5ccc(N6CCN(C)CC6)cc5[nH]4)cc3[nH]2)cc1OCC,-7.66% (active),-8.92% (active),42.1,16.7%,17.2%,48.8%,-18.2% (active),22.3%,11.1%,12.8%,-34.7% (active),19.4%,-37.8% (active),19.3%,27.2,-42.7% (active),6.87% (active),10,,
CCOC(=O)C(O)C(O)(c1ccccc1)c1ccccc1 (configuration not stated),102%,90.2%,96.7,97%,110%,113%,92.8%,102%,,98%,103%,94.4%,113%,95.4%,95.6,94.5%,106%,101,95.6,
N#Cc1cnn2c(-c3ccc(Cl)cc3)nc(NC3CC3)nc12,90.9%,97.4%,87.5,98.3%,100%,97.5%,90.6%,89.8%,88.8%,,125%,101%,93.7%,84.4%,89.8,89.2%,111%,108,84.4,
Cc1ccc(C)c2c1C(=O)OC2=O,95.5%,98.4%,89.3,92.1%,111%,128%,80.8%,101%,,78.9%,87.8%,106%,127%,98.8%,96.2,99.7%,102%,102,99.4,
C[N+](C)(C)CCOC(OCC[N+](C)(C)C)(c1ccccc1)c1ccccc1,99.8%,107%,129,106%,106%,91%,93%,114%,,99%,126%,108%,122%,,117,96.6%,103%,,,116%
N#Cc1cnn2c(-c3ccc(Cl)cc3)nc(NCCc3ccccc3)nc12,85.2%,105%,83.5,84.9%,99%,92.6%,74.4%,92.5%,99.5%,,111%,87.5%,116%,92.2%,99.2,98%,99.9%,95,93.3,
O=[N+]([O-])c1cccc(/C=C/c2ccccn2)c1,76.1%,74.9%,134,73.2%,91%,34.7%,72.1%,53.3%,78.3%,67.4%,114%,87.3%,69.3%,76.9%,71.1,68.6%,102%,,,105%
Clc1ccc2[nH]c3c(NCCCN4CCOCC4)ncnc3c2c1,76.8%,86.1%,68.9,83.5%,69.3%,67.8%,90.3%,80.3%,87.3%,31.6%,93.9%,56.7%,70.5%,99.6%,64.7,95.4%,98.2%,73.8,,
C=C1C(=O)O[C@H]2[C@H]1CC/C(COC(=O)/C=C\C(=O)NCc1ccc(Cn3c(=O)sn(-c4ccc(OC)cc4)c3=O)cc1)=C\CC[C@@]1(C)O[C@@H]21,-69.9% (active),-65.9% (active),32.4,-20.4% (active),-65.5% (active),-65% (active),-45.2% (active),-57.9% (active),-84% (active),0.146% (active),-92% (active),-89.6% (active),,-78.3% (active),55,-99.3% (active),-62.2% (active),,,-45.9% (active)
COc1ccc(-c2nnc(SCC(=O)NC3=NN=C(c4ccccc4)CS3)o2)cc1,103%,93.8%,102,86.2%,101%,98.5%,93.3%,101%,102%,,105%,91.5%,117%,94.2%,98,101%,67.1%,95.5,74.7,
COc1cc(-c2ccc(N=Nc3c(O)c(C(=O)Nc4ccccc4OC)cc4ccccc34)c(OC)c2)ccc1N=Nc1c(O)c(C(=O)Nc2ccccc2OC)cc2ccccc12,93.5%,94.1%,86.8,80.6%,99.6%,77.6%,90.4%,87.2%,,90.6%,90.6%,76.2%,93.1%,87.5%,95.1,103%,109%,90.7,95.6,
Nc1ccc(-c2cc3c(Nc4ccc(OCc5cccc(F)c5)c(Cl)c4)ncnc3s2)cc1,68.6%,53.5%,26.6,62.3%,36.5%,45.8%,13.1%,37.2%,36.9%,,42.1%,13.4%,52.5%,52.1%,47.8,57.4%,18.3%,51.9,21.2,
O=[N+]([O-])c1ccc(-c2cc3c(Nc4ccc(Sc5nc6ccccc6s5)c(Cl)c4)ncnc3s2)cc1,19.9%,76.2%,55.5,36.1%,11.8%,56.6%,30%,61.6%,44.9%,,62.9%,29.2%,68.8%,39.4%,23.2,54.3%,66.6%,35.2,18.5,
O=[N+]([O-])c1ccccc1C(O)Cc1ccc2ccccc2n1 (configuration not stated),95.7%,83.5%,85.9,88%,97.4%,77.5%,101%,104%,,108%,89.6%,68.3%,91.2%,93.1%,103,98.4%,93.3%,90,97.4,
CCOC(=O)c1cnn2c(-c3ccc(Cl)cc3)nc(NCc3ccccc3)nc12,58.4%,89.3%,99.2,93.5%,78.1%,64.2%,81.5%,6.24% (active),44.6%,,64.6%,77.5%,40.7%,28.8%,58.9,10.7%,96.2%,86.8,84.9,
O=C1C=CC(=Nc2cc(Br)c(O)c(Br)c2)C=C1,78.1%,93.9%,105,82.1%,109%,29.5%,-14.6% (active),70.2%,102%,12.6%,70.2%,72.6%,,82.7%,101,86.4%,90.9%,,,113%
CCOC(=O)N1CCc2c(sc3c2C(=O)N[C@H](c2ccc(OC)cc2)N3)C1,103%,94.7%,105,68.4%,104%,92.6%,76%,97.8%,113%,,96.7%,104%,113%,101%,97,100%,86.6%,94.7,85.4,

# From PubChem BioAssay (NCI)
